Structures are written as SMILES. Several values for one entry are separate records, joined by “and”; a condition that tells them apart may be missing. Equal values may be shown once. The campaign covered roughly 320,000 compounds. About 2,200 (0.69%) were called active.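 How the source made its calls: active means inhibition above the mean of all tested compounds plus 3 SD, cutoff set per campaign (cut at about 30% in these data); inactive means the rest.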 This excerpt belongs to a sample that is enriched for actives. Where a structure was tested more than once in an assay, its records may differ in their call.

This assay deals with Bcl-2-like protein 1 (Homo sapiens) (UniProt Q07817). Briefly: inhibitors of human Bcl-xL, primary screen, biochemical, fluorescence polarization, HTS (AID 2129).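 Further: 0% = DMSO wells and 100% = unlabeled Bim-BH3 peptide competitor; inhibitors lower millipolarization by displacing the labeled peptide.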 Particulars: GST-Bcl-xL / FITC-Bim BH3 peptide fluorescence polarization; at 10.9 µM; stronger effect = higher value.
Bcl-2-like protein 1 (Homo sapiens), sequence (Q07817 whole entry, looked up): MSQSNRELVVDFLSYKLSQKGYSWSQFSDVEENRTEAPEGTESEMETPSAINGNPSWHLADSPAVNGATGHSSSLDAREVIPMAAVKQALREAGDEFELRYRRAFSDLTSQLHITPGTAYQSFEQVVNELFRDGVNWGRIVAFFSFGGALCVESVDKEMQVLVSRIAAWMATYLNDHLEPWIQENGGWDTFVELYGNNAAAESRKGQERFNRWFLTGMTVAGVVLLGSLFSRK
What is called inhibition is the drop in the measured response relative to a control, in per cent. `O=C(Cn1nc([N+](=O)[O-])nc1Br)NC1CCCCC1`: the inhibition is 0.58% (inactive).

In the case of `COC(=O)[C@H](Cc1ccccc1)NC(=O)Nc1ccc(OC)cc1`, the inhibition is 0.58% (inactive).

In the case of `Cc1nn(Cc2ccccc2)c(C)c1CNC(=O)c1ccc(F)c(S(=O)(=O)N2CCOCC2)c1`, the inhibition is 114% (active).

`CC(=O)NNC(=O)c1csc(Cc2c(Cl)sc3ccc(Cl)cc23)n1`: the inhibition was 1.7% (inactive).

On to `CCN(CC)CCNC(=O)c1ccc(NC(=O)c2c(F)cccc2Cl)cc1`, for which the inhibition is -0.4% (inactive).

Take `N#CCc1c(C#N)c(N)nc(N2CCCC2)c1C#N`: the inhibition is 1.69% (inactive).

`O=c1[nH]c(=S)[nH]c2[nH]c(=S)[nH]c12`: the inhibition was 44% (active).

Take `Cc1ccc(Cc2cnc(NC(=O)/C(C#N)=C/c3ccc(-c4cccc([N+](=O)[O-])c4)o3)s2)cc1`: the inhibition is 1.29% (inactive).

Turning to `O=C1c2ccccc2C(=O)N1c1cccc2ccccc12`, the inhibition is 4.16% (inactive).

Consider `NS(=O)(=O)c1ccc(NC(=O)COC(=O)c2cc3ccccc3oc2=O)cc1`, for which the inhibition is 3.99% (inactive).

As to `COc1ccc(C(=O)N2CCCC(C(=O)c3ccccc3OC)C2)cc1OC` (centres undefined), the inhibition is 2.42% (inactive).

Consider `Cc1ccc(NC(=O)CSc2nc(=O)n(CCN(C)C)c3c2CCCC3)c(C)c1`, for which the inhibition was 0.09% (inactive).

For the molecule `Oc1ccc2ccccc2c1N=Nc1nccs1`, the inhibition was 54.3% (active).

For the molecule `CCOc1ccc(C2=CC(c3ccccc3)n3ncnc3N2)cc1` (centres undefined), the inhibition is 14.6% (inactive).

Take `N#C/C(=C(/O)COC(=O)COc1ccc(Cl)cc1)c1nc2ccccc2[nH]1`: the inhibition was -9.4% (inactive).

Turning to `COc1ccccc1Cn1c(CO)nc2ccccc21`, the inhibition is 0.35% (inactive).

With `Cc1nn(-c2cc(Cl)ccc2N)c(=O)c2ccccc12`, the inhibition is -0.7% (inactive).

`O=C1CCC(=O)N(O)CCCCCNC(=O)CCC(=O)N(O)CCCCCNC(=O)CCC(=O)N(O)CCCCCN1`: the inhibition was 6.42% (inactive).

Regarding `Clc1ccccc1CSc1nnc(-c2ccco2)c(-c2ccco2)n1`, the inhibition is 37% (active).

Regarding `CCCCC1S/C(=N/N=C/c2cccs2)NC1=O` (centres undefined), the inhibition is 8.02% (inactive).

In the case of `CCN1C(=O)CS/C1=N\c1nccs1`, the inhibition is 1.94% (inactive).

As for `C=C(C)C(=O)O[C@H]1C/C(C)=C\C(=O)/C=C(\C)[C@H](O)[C@@H]2OC(=O)C(=C)[C@@H]21`, the inhibition was 3.95% (inactive).

As to `CCCCCCCCCOC1OC(CO)C(O)C(O)C1NC(C)=O` (centres undefined), the inhibition was 0.06% (inactive).

As to `C[n+]1ccc(C(=O)NCc2ccccc2)cc1`, the inhibition is -12.9% (inactive).

In the case of `Cc1ccc(C(=O)NC(=S)Nc2ccccc2C)cc1`, the inhibition is 2.65% (inactive).

With `CC(C)(C)OC(=O)NCCCC1=CC2=CC(=O)C(C)(OC(=O)c3ccco3)C(=O)C2=CO1` (centres undefined), the inhibition is 62.9% (active).

Consider `COc1ncnc2c1N=C1CC(C)(C)CC(N)=C1S2`, for which the inhibition is 163% (active).

For `Cc1coc2c(O)cc3c(c12)OC1(N2CCCCC2)C(=O)NCCCC31` (centres undefined), the inhibition was 39% (active).

Consider `O=C(O)CCn1c(Cc2ccccc2)nc2ccccc21`, for which the inhibition was 1.07% (inactive).

Consider `COc1cccc(-c2nc(CS(=O)CC(=O)NCc3ccc(F)cc3)c(C)o2)c1` (centres undefined), for which the inhibition was 7.05% (inactive).

Consider `Cc1cnc(C(=O)Oc2cccc(Cl)c2Cl)cn1`, for which the inhibition is 9.01% (inactive).

As for `Cc1ccc(C(=O)CCC(=O)N(C)CC(=O)Nc2c(Cl)cccc2Cl)cc1`, the inhibition was -0.97% (inactive).

For `COc1ccc(S(=O)(=O)Nc2cc(C)on2)cc1NC(C)=O`, the inhibition is 3.59% (inactive).

In the case of `CC(C)(CSc1nncn1/N=C/c1ccco1)NS(=O)(=O)c1ccc(Cl)cc1`, the inhibition is 4.42% (inactive).

Regarding `COc1cc(/C=C/C2=CC(C)(C)NC(=S)N2)cc(OC)c1OC`, the inhibition was -3.53% (inactive).

On to `CCOc1ccc(N2CC(C(=O)NCCN3C(=O)S/C(=C\c4cccnc4)C3=O)CC2=O)cc1` (centres undefined), for which the inhibition was -5.5% (inactive).

Regarding `CCOc1ccc(C(=O)NC2CCN(C(=O)Nc3ccccc3OC)CC2)cc1`, the inhibition was 1.4% (inactive).

As to `COc1ccc(OC)c(CCNC(=O)CCn2ccc3cc(S(=O)(=O)N4CCCC4)ccc32)c1`, the inhibition was 0.09% (inactive).

Regarding `O=C(N/N=C\c1cc(Br)c(Br)o1)C1COc2ccccc2O1` (centres undefined), the inhibition was 8.03% (inactive).

Consider `CC(C)[C@@H](NC(=O)OC(C)(C)C)C(=O)NCC1CCC(C(=O)N[C@@H](Cc2ccccc2)C(=O)O)CC1` (some centres undefined), for which the inhibition is 7.31% (inactive).

On to `CCOC(=O)c1c(C)oc(C)c(C(=O)OCC)c1=O`, for which the inhibition was 2.36% (inactive).

With `Cc1ccc(OCCCC(=O)Nc2ccc3c(c2)OCCO3)cc1`, the inhibition is -5.28% (inactive).

As to `CCCN1C2=C(C(=O)CCC2)C(c2ccc(O)c(Br)c2)C2=C1CCCC2=O`, the inhibition is 37.8% (active).

As for `Cc1ccc(O)c(-c2cc(C(=O)Nc3c(C)n(C)n(-c4ccccc4)c3=O)[nH]n2)c1`, the inhibition was 2.52% (inactive).

As to `Cc1ccc2c(Cl)c(C(=O)NCCCn3ccnc3)sc2c1`, the inhibition was 6.22% (inactive).

Regarding `COC(=O)[C@H]1[C@H]2C[C@H]3c4[nH]c5ccccc5c4CCN3C[C@@H]2CC[C@@H]1O`, the inhibition is 6.53% (inactive) and 60% (active).

As to `NC(=O)c1nsc(C(=O)N(CC(=O)NCc2ccc(F)cc2)Cc2ccco2)c1N`, the inhibition is 1.4% (inactive).

Take `COc1ccc(CNC(=O)c2c[nH]c3c(OC)cc(OC)cc3c2=O)cc1`: the inhibition was 1.75% (inactive).

For `Cc1ccc(CS(=O)(=O)CCC(=O)NCc2ccc(F)cc2)cc1`, the inhibition is -0.6% (inactive).

Consider `C=CCNc1nnc(C)c2ccccc12`, for which the inhibition was 1.09% (inactive).

As to `CC1CCN(C(=S)NC(=O)c2ccccc2Br)CC1`, the inhibition was 1.04% (inactive).

On to `O=C(NCc1ccncc1)C1CCCN(S(=O)(=O)c2ccc(Br)cc2)C1` (centres undefined), for which the inhibition was 9.21% (inactive).

For `CCOC(=O)c1cc2n(c1N)-c1ccccc1C2=O`, the inhibition is 140% (active).

With `Cc1ccnc(NC(=O)C2CCN(S(=O)(=O)c3c(C)c(C)cc(C)c3C)CC2)c1`, the inhibition was -0.18% (inactive).

For `Cn1c(CC(=O)NNC(=O)c2ccccc2F)nc2ccccc21`, the inhibition was 4.35% (inactive).

Consider `CN(CCO)S(=O)(=O)c1ccc2c(c1)C(=O)c1cc(S(=O)(=O)N(C)CCO)ccc1-2`, for which the inhibition is 1.55% (inactive).

As to `Cc1ccc2nc(COc3ccc(N(C)S(=O)(=O)c4ccccc4)cc3)cc(=O)n2c1`, the inhibition is 36.5% (active).

Take `Cc1oc2c(c1C(=O)N1CCOCC1)C(=O)c1ccccc1C2=O`: the inhibition was -1.81% (inactive).

In the case of `CN(C)/C=C1/Nc2ccccc2C1=O`, the inhibition was 18.7% (inactive).

Source of the values: PubChem BioAssay AID2129 (The Scripps Research Institute Molecular Screening Center, 2009).
